PINK1 modulator = changes PINK1 expression; PINK1 immunofluorescence, high-content cytometry, 24 h; Potency, µM (doses to about 76.6 µM), for inactives: top-dose activation (PINK1 increase), hits mostly activators; 0.2% of 410,000 active; AID 624263; active means well fitted activation curve with a large enough effect; inconclusive means small, poorly fitted or top-dose-only effect; cell line not stated here; further: % of control where 0% means no effect; nearly all actives have a fitted effect of over 65% in size
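Measures PINK1 amount and localization on or inside mitochondria by immunofluorescence. Stable cells get compounds at 5 concentrations for 24 hours before fixation and staining; CCCP controls included.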
Nrf2 activator = Nrf2 pathway activation. 0.31% of 410,000 active. AREc32 ARE-luciferase reporter (MCF7-derived line), luminescence, 24 h. Potency, µM (top dose mostly 46.1 µM), inactives show at the top dose activation, actives largely listed as activators; further: % of control where 0% means no effect; nearly all actives have a fitted effect of over 65% in size
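For detection, Steady-Glo was added and plates sat 30 min at RT; before that, AREc32_Fluc cells grown overnight in OPTI-MEM/5% FBS had been treated with 23 nL compound for 24 hr at 37 deg C.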
Epigenetic derep = derepresses silenced GFP reporter in murine cells; 0.2% of 280,000 active; murine LDR cells, GFP reporter derepression, 30 h; Potency, µM (top dose mostly 53.9 µM), for the others: at the highest dose GFP activation, most hits filed as activators; further: % of control where 0% means no effect; nearly all actives have a fitted effect of over 60% in size
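GFP-positive cell count by laser-scanning cytometry (objects 20–120 um) after 30 h, 37 C compound exposure of murine LDR cells; reporter is CMV-GFP integrated at a silenced locus, inducible by HDAC or DNMT inhibitors.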
A549 tox-1 = counter-screen for Nrf2 inhibitors: cytotoxicity in A549 cells; A549 ARE-Fluc cells, CellTiter-Fluor viability, 18-24 h; Potency, µM (titrated, usually from 46 µM), for inactives: at the highest dose activity change, negative = cytotoxicity, most hits filed as inhibitors; 0.16% of 390,000 active; further: on the % scale 0 is the no-effect control and ±100 the full control effect
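A549 ARE_Fluc cells in 5% FBS OPTI-MEM were exposed to compounds in concentration-response for 18-24 h at 37 deg C. Viability was read by CellTiter-Fluor fluorescence (Ex 405/Em 525) after 30 min, before the luciferase read.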
Nrf2 block = inhibitors of Nrf2 signaling | A549 ARE-Fluc reporter, luciferase luminescence, 18-24 h | Potency, µM (highest dose often 46 µM), inactives show top-dose activity change, negative = inhibition, actives largely listed as inhibitors | 2.1% of 360,000 active | AID 504444; further: on the % scale 0 is the no-effect control and ±100 the full control effect; nearly all actives have a fitted effect of over 60% in size
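In this cell-based qHTS, ARE-driven firefly luciferase in A549 cells reports Nrf2 activity; the luminescent signal after BugLite lysis is the measured value, with a prior CellTiter-Fluor read for cell health.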
FLuc enzyme inh = blocks purified firefly luciferase in Nrf2 counterscreen; shares compounds with Nrf2 block; purified firefly luciferase, luminescence inhibition; Potency, µM (series often up to 57.5 µM), for inactives: at the highest dose activity change, negative = inhibition, most hits filed as inhibitors; 4% of 1,400 active; further: on the % scale 0 is the no-effect control and ±100 the full control effect; nearly all actives have a fitted effect of over 65% in size
Target sequence (P08659 whole entry, looked up): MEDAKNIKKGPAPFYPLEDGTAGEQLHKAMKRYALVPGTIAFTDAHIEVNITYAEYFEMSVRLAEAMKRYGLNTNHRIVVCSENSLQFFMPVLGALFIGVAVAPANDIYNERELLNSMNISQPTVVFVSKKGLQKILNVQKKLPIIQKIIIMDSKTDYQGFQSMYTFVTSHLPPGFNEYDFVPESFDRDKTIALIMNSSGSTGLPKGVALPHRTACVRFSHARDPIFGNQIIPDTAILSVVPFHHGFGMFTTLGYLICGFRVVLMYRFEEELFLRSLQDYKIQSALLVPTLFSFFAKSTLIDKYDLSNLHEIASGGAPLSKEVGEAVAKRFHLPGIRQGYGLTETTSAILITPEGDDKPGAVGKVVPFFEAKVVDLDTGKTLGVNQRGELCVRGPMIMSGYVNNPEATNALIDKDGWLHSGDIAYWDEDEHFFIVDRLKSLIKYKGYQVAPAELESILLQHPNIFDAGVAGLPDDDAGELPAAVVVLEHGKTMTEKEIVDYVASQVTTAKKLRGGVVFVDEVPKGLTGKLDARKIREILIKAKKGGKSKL
A549 tox-2 = toxic to A549 ARE-Fluc cells in Nrf2 counterscreen; AID 720523; Potency, µM (titrated, usually from 46.1 µM), inactives show at the top dose activity change, negative = cytotoxicity, usual class: inhibitors; 2% of 1,400 active; shares compounds with Nrf2 block; A549 ARE-Fluc cells, cytotoxicity counterscreen;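 further: cells exposed to compounds for 18 to 24 hours; on the % scale 0 is the no-effect control and ±100 the full control effect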
ARE-Fluc inh = Nrf2 inhibition confirmed, A549 ARE-luciferase | shares compounds with Nrf2 block | A549 ARE-firefly luciferase reporter, luminescence | Potency, µM (top dose mostly 46.1 µM), without a hit: at the top dose activity change, negative = inhibition, hits mostly inhibitors | 74% of 1,400 active; further: on the % scale 0 is the no-effect control and ±100 the full control effect; nearly all actives have a fitted effect of over 65% in size
The depositor's hits bear a star; [ ] = remark or other dose. Rows were chosen to be rich in hits. Some 2.4% of all compounds tested hit in one or more screens of this group. Unless noted, the call rests on the fitted dose curve; in most records, active means well fitted curve in the direction sought with a large enough effect; inconclusive means small, poorly fitted or top-dose-only effect, or another doubt; inactive means no such curve, though single readings can be large; an effect the other way counts as inactive or inconclusive. Potency means the concentration at half of the fitted maximal effect.

`COc1cc(NC(=O)c2ccc(-c3nc(CSc4ccccc4)c(C)o3)cc2)cc(OC)c1` gave PINK1 modulator 3%, Nrf2 activator 0%, Epigenetic derep -5%, A549 tox-1 0%, Nrf2 block 7.3µM*, FLuc enzyme inh -15%, A549 tox-2 -8% and ARE-Fluc inh 7.3µM*.
Screening O=c1cc(N2CCNCC2)nc2sc(-c3ccncc3)nn12 returned A549 tox-1 -2% and Nrf2 block 16%.
`CCN(C(=O)c1ccc(C(C)(C)C)cc1)c1nnc(Cn2nnc3ccccc32)s1` gave PINK1 modulator 0%, Nrf2 activator 5%, Epigenetic derep -3%, A549 tox-1 inconclusive, Nrf2 block 5.8µM*, FLuc enzyme inh 1%, A549 tox-2 -15% and ARE-Fluc inh 6.5µM*.
`COc1ccc(CN(C(=O)CSc2nnc(-c3ccc(F)cc3)o2)c2ccc(F)cc2)cc1` gave PINK1 modulator 1%[38.3 µM], Nrf2 activator -1%, Epigenetic derep 1%, A549 tox-1 -7% and Nrf2 block inconclusive.
`CC(=O)Nc1ccc2c(c1)C(=O)c1ccccc1C2=O` gave PINK1 modulator 0%, Nrf2 activator 7%, Epigenetic derep 1%, A549 tox-1 1% and Nrf2 block inconclusive.
`CCn1c(=O)cc(SCC(=O)Nc2cc(Cl)ccc2OC)c2ccccc21` gave PINK1 modulator 7%, Nrf2 activator 1%, Epigenetic derep -1%, A549 tox-1 -9% and Nrf2 block inconclusive.
Screening C/C(=N\Nc1ccc2nncn2n1)c1ccccn1 returned PINK1 modulator 0%, Nrf2 activator 0%, Epigenetic derep 0%, A549 tox-1 -27%, Nrf2 block 3.7µM*, FLuc enzyme inh -17%, A549 tox-2 -9% and ARE-Fluc inh 2.6µM*.
`CCN(CC)S(=O)(=O)c1ccc2oc(C(=O)Nc3ccc(OC)cc3OC)c(C)c2c1` gave PINK1 modulator 6%[38.3 µM], Nrf2 activator 0%, Epigenetic derep -1%, A549 tox-1 -5%, Nrf2 block 3.7µM*, FLuc enzyme inh -1%, A549 tox-2 5% and ARE-Fluc inh 15µM*.
Screening CC(=O)c1ccc(N2CCN(S(=O)(=O)c3ccc4c(c3)CC(C)N4C(C)=O)CC2)cc1 (configuration not stated) returned PINK1 modulator 1%, Nrf2 activator 4%, A549 tox-1 -13%, Nrf2 block 5.8µM*, FLuc enzyme inh 2.7µM*, A549 tox-2 -4% and ARE-Fluc inh 6%.
For COc1ccccc1CNC(=O)Cn1ncc2c(C)n(Cc3ccccc3Cl)c(C)c2c1=O the results were PINK1 modulator 0%, Nrf2 activator 0%, Epigenetic derep 3%, A549 tox-1 -7% and Nrf2 block inconclusive.
CCC(=O)Nc1nnc(S(=O)(=O)N(C)Cc2ccc(Cl)cc2)s1 was read as PINK1 modulator 0%, Nrf2 activator -1%, Epigenetic derep 1%, A549 tox-1 2% and Nrf2 block 2%.
Cc1ncc2c(c1CNC(=O)c1ccccc1F)CCN(C(=O)c1[nH]c3ccc(Cl)cc3c1C)C2 was read as PINK1 modulator 4%.
Screening COc1cc(CNCc2ccc(OC)cc2OC)cc(OC)c1 returned PINK1 modulator 1%, Nrf2 activator 0%, A549 tox-1 -7%, Nrf2 block 7.3µM*, FLuc enzyme inh 3%, A549 tox-2 -3% and ARE-Fluc inh inconclusive.
`CC(=O)c1cccc(NS(=O)(=O)c2ccc(C(=O)Nc3ccccc3)cc2)c1` gave PINK1 modulator 0%, Nrf2 activator -1%, A549 tox-1 -4%, Nrf2 block 7.3µM*, FLuc enzyme inh -10%, A549 tox-2 -11% and ARE-Fluc inh 4.1µM*.
Screening c1ccc(CC2CCN(c3ncnc4sccc34)CC2)cc1 returned PINK1 modulator -1%, Nrf2 activator 0%, Epigenetic derep -1%, A549 tox-1 -5%, Nrf2 block 5.2µM*, FLuc enzyme inh -29%, A549 tox-2 -3% and ARE-Fluc inh 3.7µM*.
Screening CCN(C(=O)CSc1ncc(S(=O)(=O)c2ccc(C)c(Cl)c2)c(=O)[nH]1)c1cccc(C)c1 returned PINK1 modulator 2%, Nrf2 activator -1%, Epigenetic derep -1% and A549 tox-1 8%.
For O=C1CN(CCN2CC(=O)NC(=O)C2)CC(=O)N1 the results were PINK1 modulator 0%.
For CN(Cc1ccc(OC(F)F)cc1)C(=O)c1cccc(S(=O)(=O)N2CCN(c3ccccc3)CC2)c1 the results were PINK1 modulator 2%, Nrf2 activator 0%, A549 tox-1 -17%, Nrf2 block 4.6µM*, FLuc enzyme inh -2% and A549 tox-2 2%.
Cc1ccc(C(=O)Nc2cccc(-c3nc(CNC(=O)c4ccc5ccccc5n4)c(C)o3)c2)s1 was read as PINK1 modulator 0%.
`COc1ccc(-c2nc(CN3CCN(c4ncnc5ccccc45)CC3)c(C)o2)c(OC)c1` gave PINK1 modulator -2%, Nrf2 activator 0%, Epigenetic derep 6%, A549 tox-1 inconclusive, Nrf2 block 8.2µM*, FLuc enzyme inh 2%, A549 tox-2 -13% and ARE-Fluc inh 8.2µM*.
O=C(Nc1ccc(-c2nc3ccccc3s2)cc1)c1cc(-n2cnnc2)ccc1Cl was read as PINK1 modulator 5%[38.3 µM], Nrf2 activator 3%, Epigenetic derep -2%, A549 tox-1 inconclusive, Nrf2 block 2.3µM*, FLuc enzyme inh inconclusive, A549 tox-2 -13% and ARE-Fluc inh 7.3µM*.
`CC(=O)c1ccc(N2CCN(S(=O)(=O)c3ccc4c(c3)CC(C)N4C(=O)C3CC3)CC2)cc1` (configuration not stated) gave PINK1 modulator 2%, Nrf2 activator -1%, A549 tox-1 -17%, Nrf2 block 5.8µM*, FLuc enzyme inh 0%, A549 tox-2 -15% and ARE-Fluc inh 3.7µM*.
For O=C(Nc1ccccc1-c1nnc(SCc2ccc(Cl)cc2)o1)c1ccccc1 the results were PINK1 modulator 0%, Nrf2 activator 0%, Epigenetic derep 1%, A549 tox-1 inconclusive and Nrf2 block 11%.

From PubChem
